JMJD2A Tudor: qHTS Assay for Inhibitors of JMJD2A-Tudor Domain; AlphaScreen JMJD2A-Tudor / H3K4me3 peptide binding; AID 504339, 2011; 390,000 tested, 4.4% active; Lysine-specific demethylase 4A (Homo sapiens), O75164; Potency, µM (titrated, usually from 114 µM), for the others: at the top dose activity change, negative = inhibition, most hits filed as inhibitors; further: on the % scale 0 is the no-effect control and ±100 the full control effect; nearly all actives have a fitted effect of over 50% in size
BAZ2B inh: qHTS Assay for Inhibitors of BAZ2B; Bromodomain adjacent to zinc finger domain protein 2B (Homo sapiens), Q9UIF8; AID 504333, 2011; AlphaScreen BAZ2B-H3K14Ac peptide displacement; Potency, µM (top dose mostly 114 µM), without a hit: top-dose activity change, negative = inhibition, most hits filed as inhibitors; 360,000 tested, 4.4% active; further: on the % scale 0 is the no-effect control and ±100 the full control effect; nearly all actives have a fitted effect of over 60% in size
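Protein-peptide AlphaScreen: BAZ2B 50 nM, b-H3K14Ac 50 nM, 1x PBS pH 7.4 + 0.01% Tween-20. Preincubation 30 min RT; cpd 30 min RT (top 110 uM); beads 20 min RT, light-protected.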
Sfp inh: qHTS Assay for Inhibitors of Bacillus subtilis Sfp phosphopantetheinyl transferase (PPTase); 310,000 tested, 3.5% active; Potency, µM, for the others: largest response in the series, negative = inhibition, usual class: inhibitors; AID 1490, 2009; 4'-phosphopantetheinyl transferase ffp (Bacillus subtilis), Q9F4F7; Biochemical Sfp PPTase activity, qHTS;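 further: the enzyme is Sfp with the accession as filed and its product quenches rhodamine fluorescence; 0% = enzyme reaction without inhibitor and -100% = no enzyme wells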
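Sfp 15 nM + cpd, 15 min RT; start w/ rhodamine-CoA 5 uM, BHQ-2-YbbR 12.5 uM (final); 50 mM Hepes pH 7.6, 10 mM MgCl2, 0.01% NP-40, 0.01% BSA; read 525/598 nm at 0 and 30 min.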
HP1b binding inh: HTS for Inhibitors of HP1-beta Chromodomain Interactions with Methylated Histone Tails. AlphaScreen HP1-beta / biotin-H3K9me3 peptide binding. Potency, µM (titrated, usually from 114 µM), for the others: top-dose activity change, negative = inhibition, most hits filed as inhibitors. 390,000 tested, 0.56% active; further: nearly all actives have a fitted effect of over 70% in size
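HP1-beta protein (50 nM final) preincubated 30 min at room temperature with biotinylated H3(1-18)K9me3 peptide (50 nM) in PBS pH 7.4, 0.01% Tween-20, then compound added for 30 min. AlphaScreen streptavidin donor/nickel chelate acceptor beads (10 ug/mL final), 30 min dark, luminescence read.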
G9a block: qHTS Assay for Inhibitors of Histone Lysine Methyltransferase G9a. Histone-lysine N-methyltransferase EHMT2 (Homo sapiens), Q96KQ7. G9a H3K9 monomethylation, AlphaScreen, 2 h. Potency, µM (series often up to 102 µM), without a hit: top-dose activity, negative = inhibition, usual class: inhibitors. 350,000 tested, 8.8% active; further: on the % scale 0 is the no-effect control and ±100 the full control effect; nearly all actives have a fitted effect of over 75% in size
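G9a (20 nM) was preincubated 15 min with compound, then reacted 2 h at room temperature with 500 nM biotin-H3K9 peptide and 20 µM SAM. Monomethyl-H3K9 detected by AlphaScreen using anti-H3K9me1 antibody.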
PLK1 PBD inh: qHTS for Inhibitors of PLK1-PDB (polo-like kinase 1 - polo-box domain): Primary Screen; Serine/threonine-protein kinase PLK1 (Homo sapiens), P53350; Plk1 PBD binding of FITC phosphopeptide, fluorescence polarization; Potency, µM, without a hit: max response, negative = inhibition, most hits filed as inhibitors; 360,000 tested, 2.8% active; further: series mostly up to about 57 µM; on the % scale 0 is the no-effect control and ±100 the full control effect; nearly all actives have a fitted effect of over 65% in size
* hit, by the source's call; ? = inconclusive; . = not tested or not shown; [ ] = remark or other dose. The list is not random: actives were taken first. Their share in the collection is about 12%. The call rests on the fitted dose curve; in most records, active means well fitted curve in the direction sought with a large enough effect; inconclusive means small, poorly fitted or top-dose-only effect, or another doubt; inactive means no such curve, though single readings can be large; an effect the other way counts as inactive or inconclusive. Potency means the concentration at half of the fitted maximal effect.

SMILES	JMJD2A Tudor	BAZ2B inh	Sfp inh	HP1b binding inh	G9a block	PLK1 PBD inh
O=C(N/N=C/c1ccccc1O)C(=O)N1CCCCCC1	?	79µM*	23%	51%	77%	-5%
Cc1ccc(NC(=O)Nc2nnc(N3CCCC3)s2)cc1C	-32%	?	.	11%	-48%[59 µM]	.
COc1ccc(NC2CCCN(C(=O)c3ccc4[nH]c(C)c(C)c4c3)C2)cc1OC (stereo not given)	?	45µM*	0%	-8%	.	-3%
COC(=O)CC1Oc2ccccc2-n2cc(-c3ccc(Cl)cc3)nc21 (stereo not given)	-13%	-28%	.	23%	-16%[59 µM]	.
CN(C)Cc1cc(CN(C)C)c(O)c(CCc2ccccc2)n1	-20%[57.1 µM]	-28%	-1%	43%	50µM*	?
Cc1csc(NC(=O)CSc2ncnc3ccccc23)n1	-17%	8%	6%	25%	91%	-2%
COc1ccccc1N1CCN(C(=S)NC(=O)c2ccc([N+](=O)[O-])cc2)CC1	.	.	.	.	.	3%
CC(CS(=O)(=O)c1cccc2cccnc12)N1CCCCC1 (stereo not given)	-14%	5%	-7%	42%	25µM*	-22%
CCOC(=O)c1c(N)sc(C(O)(C(F)(F)F)C(F)(F)F)c1-c1ccccc1	?	-1%	31%	?	-2%	27µM*
Oc1c(/C=C/C=C/C=Nc2ccccc2)sc(=S)n1Cc1ccccc1	?	?	?	?	2.2µM*	?
COc1cccc(CN2CCN(c3ncccn3)CC2)c1OC	28µM*	50µM*	-20%	?	?	5%
CCOc1ccc(-c2nn(-c3ccccc3)cc2/C=C2\SC(=S)N(C3CCS(=O)(=O)C3)C2=O)cc1 (stereo not given)	-33%	-25%	13%	-16%	?	?

Compound activity from PubChem.
